Source: PubChem BioAssay
Shown are actives, neighbours in structure and some others; about 3.3% of the full set was active somewhere.
DRD3 antagonist = D3 dopamine receptor (human) antagonism; hit rate 2.5% among 360,000; D3R cells, DiscoveRx beta-arrestin luminescence, antagonist mode; hits give low values; P35462; max response, negative = inhibition, %; in the data active means max response below about -50%; inconclusive means no clear call, values can overlap the other calls; further: on the % scale 0 is the no-effect control and ±100 the full control effect
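Cells plated overnight at 1500 cells/well, then exposed to library compounds with dopamine controls for 90 minutes at 37 degrees C. DiscoveRx reagent added for 30–60 minutes at room temperature; luminescence read, quantitative HTS format.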
DRD3 agonist = agonists of human D3 dopamine receptor. AID 652048. max activation, %. P35462. hit rate 0.58% among 410,000. D3R DiscoveRx beta-arrestin cells, luminescence, 90 min; in the data active means max activation above about 30%; further: 0% is about no effect
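Cells at 1500/well, incubated overnight, then treated with pinned compounds (dopamine as control) for 90 min at 37 degrees C. DiscoveRx reagent added for 30 - 60 minutes at room temperature; luminescence read.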
PI4K2A block = PI4K2A (human) kinase inhibition; Q9BTU6; AID 1346378; hit rate 0.13% among 420,000; purified PI4K2A, ADP-Glo luminescence, 1 h; hits give low values; activity change, negative = inhibition, % at 76.9 µM; in the data active means activity change below about -50%; inconclusive means mostly about -30% to -49%;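 further: -100% = wells without enzyme as full effect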
Target sequence (Q9BTU6 whole entry, looked up): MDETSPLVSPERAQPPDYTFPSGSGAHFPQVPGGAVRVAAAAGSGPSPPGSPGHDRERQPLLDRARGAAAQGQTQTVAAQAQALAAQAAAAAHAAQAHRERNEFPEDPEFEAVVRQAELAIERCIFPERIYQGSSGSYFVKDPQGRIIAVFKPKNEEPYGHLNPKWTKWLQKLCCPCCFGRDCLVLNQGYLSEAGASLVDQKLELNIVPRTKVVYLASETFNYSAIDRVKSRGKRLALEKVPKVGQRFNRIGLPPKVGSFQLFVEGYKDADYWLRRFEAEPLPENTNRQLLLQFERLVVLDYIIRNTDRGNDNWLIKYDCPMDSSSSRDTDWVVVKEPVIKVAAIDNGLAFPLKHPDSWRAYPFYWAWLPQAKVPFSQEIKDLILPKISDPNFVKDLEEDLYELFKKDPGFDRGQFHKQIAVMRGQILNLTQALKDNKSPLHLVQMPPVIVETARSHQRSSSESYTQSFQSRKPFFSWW
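In this quantitative HTS, ADP production by PI4K2A was quantified luminescently after 1 h at ambient temperature; 100 microM adenosine served as plate-quality control.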
LDHA inh = inhibitors of human lactate dehydrogenase A | purified LDHA, NADH/diaphorase-resazurin fluorescence; hits give low values | activity change, % (values are at about 110 or 230 µM) | hit rate 0.15% among 480,000 | AID 1347041; in the data active means activity change below about -30%; inconclusive means mostly about -25% to -30%;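 further: plate controls were DMSO wells for no effect and wells without enzyme for full effect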
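Resorufin fluorescence (ex540/em590), read at 0 and 20 min after diaphorase/resazurin addition, reports the NADH left after a 5 min room-temperature reaction of 2 nM human LDH5 with 0.06 mM NADH and 0.2 mM pyruvate.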
PI5P4K alpha inh = inhibitors of human PI5P4K alpha; P48426; PI5P4Kalpha enzyme, ADP-Glo luminescence, 60 min; hits give low values; max response, %; hit rate 1.2% among 330,000; active means max response of -50% or lower; inconclusive means between -30% and -50%; inactive means -30% or higher; further: value at the top dose of about 77 µM; on the % scale 0 is the no-effect control and ±100 the full control effect
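ADP-Glo luminescence end-point read after a 60 min room-temperature kinase reaction of PI5P4Kalpha plus substrate, initiated with ATP at 5 microM final. Buffer: 0.038 M HEPES pH 7.4, EGTA, 0.1% CHAPS, 5% DMSO.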
The depositor's hits bear a star.

Cc1ccc(SCC(=O)OCC(=O)c2ccc3c(c2)OCCO3)cc1 was read as LDHA inh 17.4.
O=C(Nc1cnc2ccccc2c1)c1ccccc1Cl was read as LDHA inh 1.9.
Screening CCCCNCCS(=O)(=O)NCc1ccccc1OC returned DRD3 antagonist inconclusive, DRD3 agonist -18.5, PI4K2A block -2.0, LDHA inh -1.0 and PI5P4K alpha inh 4.0.
For CCOC(=O)C1CCN(C(=O)CCNS(=O)(=O)c2ccc3c(c2)CCN3C(=O)CC)CC1 the results were DRD3 antagonist 27.9, DRD3 agonist -3.3, PI4K2A block 7.3, LDHA inh -0.3 and PI5P4K alpha inh -1.5.
For CCOc1ccc(NC(=O)CN(C)C(=O)c2ccc(N3CCCC3)c([N+](=O)[O-])c2)cc1OCC the results were DRD3 antagonist -59.7*, DRD3 agonist -6.2, PI4K2A block 3.0, LDHA inh -0.3 and PI5P4K alpha inh 3.3.
Cc1ccccc1NC1=C/C(=N\S(=O)(=O)c2ccc(C(=O)O)cc2)c2ccccc2C1=O was read as DRD3 antagonist -97.1*, DRD3 agonist -19.8, PI4K2A block inconclusive, LDHA inh 58.2 and PI5P4K alpha inh -28.7.
`C/C(=N\NC(=O)c1cc(O)ccc1O)c1cccc(NC(=O)c2cccc(Cl)c2)c1` gave DRD3 antagonist -4.1, DRD3 agonist 1.8, PI4K2A block -3.2, LDHA inh 3.5 and PI5P4K alpha inh inconclusive.
Screening O=C(CSc1nncn1-c1ccccc1F)Nc1ccccc1C(=O)NC1CC1 returned LDHA inh 2.6.
For COc1cc(/C=C/C(=O)OCC(=O)N2CCC(C)CC2)ccc1O the results were DRD3 antagonist -20.7, DRD3 agonist -9.9, PI4K2A block 1.7, LDHA inh -4.0 and PI5P4K alpha inh 6.2.
For CCC(CC)C(=O)N(C)c1c(C)nc2c(OCCC3CCCCC3)cccn12 the results were DRD3 antagonist -50.3*, DRD3 agonist -15.1, PI4K2A block -3.5, LDHA inh 2.9 and PI5P4K alpha inh -4.2.
For CC1CCN(C2CCN(S(=O)(=O)c3ccc(F)cc3)CC2)CC1 the results were DRD3 antagonist -17.1, DRD3 agonist -4.6, PI4K2A block 4.6, LDHA inh inconclusive and PI5P4K alpha inh 0.0.
Screening CC(CCc1ccc(O)cc1)NCC(O)c1ccc(O)cc1 (stereo not given) returned DRD3 agonist 58.6*.
Screening CCN(CC)CCC#CC(O)(c1ccccc1)C1CCCCC1 (stereo not given) returned DRD3 antagonist inconclusive, DRD3 agonist -24.9, PI4K2A block 1.0, LDHA inh 0.0 and PI5P4K alpha inh 0.1.
Cc1ccc(C(=O)NNC(=S)Nc2cccc3ccccc23)s1 was read as DRD3 antagonist -94.6*, DRD3 agonist -3.0, PI4K2A block -15.3, LDHA inh 17.2 and PI5P4K alpha inh -1.3.
Screening N#Cc1c(SCC(=O)N2CCCC2)nc(N2CCCC2)c2c1CCCC2 returned LDHA inh 1.7.
O=C(CSc1nc2cc(Cl)ccc2s1)NC1CCCc2ccccc21 (stereo not given) was read as DRD3 antagonist 9.3, DRD3 agonist 32.6*, PI4K2A block 1.1, LDHA inh -1.9 and PI5P4K alpha inh 0.7.
COC(=O)c1sccc1NC(=O)Nc1ccc(C)cc1 was read as DRD3 antagonist -1.8, DRD3 agonist 54.9*, PI4K2A block inconclusive, LDHA inh -4.3 and PI5P4K alpha inh -16.4.
Screening NS(=O)(=O)c1ccc(-c2cccc(/C=C3\SC(=O)NC3=O)c2)cc1 returned DRD3 antagonist 2.0, DRD3 agonist 2.1, PI4K2A block -0.7, LDHA inh -8.5 and PI5P4K alpha inh -55.7*.
`CCc1noc(C)c1C(=O)Nc1ccc(NC(C)=O)cc1` gave LDHA inh -0.1.
Screening COc1ccc(S(=O)(=O)Nc2c(NC3CCCC3)c3ccccc3oc2=O)cc1Cl returned LDHA inh -3.2.
`O=c1c2ccccc2sn1-c1ccc(F)cc1` gave DRD3 antagonist -53.6*, DRD3 agonist -22.6, PI4K2A block -14.4, LDHA inh -31.0* and PI5P4K alpha inh -88.7*.
COc1ccc(NC(=O)c2ccc(NC(=O)CN3CCN(c4ccccc4O)CC3)cc2)cc1 was read as DRD3 antagonist -14.2, DRD3 agonist -2.1, PI4K2A block 1.1, LDHA inh 1.1 and PI5P4K alpha inh -27.6.
Screening CC1CCCCC1Nc1nc2ccc(Cl)cc2n2cnnc12 (stereo not given) returned DRD3 antagonist 4.1, DRD3 agonist 35.0*, PI4K2A block -0.2, LDHA inh -0.8 and PI5P4K alpha inh -1.5.
Screening Cc1ccc(CCNC(=O)C2CCC(=O)N2CCc2ccccc2)cc1 (stereo not given) returned DRD3 antagonist -14.9, DRD3 agonist 6.3, PI4K2A block -2.5, LDHA inh -10.2 and PI5P4K alpha inh 0.5.
Screening Cc1nnc(SCC(=O)N2CCCCCC2)n(N)c1=O returned DRD3 antagonist 4.2, DRD3 agonist -3.4, PI4K2A block 3.4, LDHA inh -3.2 and PI5P4K alpha inh 4.4.
CC1CCN(CC(O)COCc2ccccc2)CC1 (stereo not given) was read as LDHA inh 1.9.
